Shown is part of a subset that was picked to be rich in the strongest signals.
Assays:
Assay in all cases: glycan array binding signal (z-score within array); higher = stronger binding
Conditions in all cases: glycan notation: IUPAC condensed, linker removed
[1] = biological target: Fuc(a1-2)Gal(b1-3)GalNAc(b1-4)[Neu5Ac(a2-3)]Gal(b1-4)Glc
In short: (§1)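 Arrays were curated from the Consortium for Functional Glycomics database, 3228 in total, and kept only where the protein sequence was available. Binding is expressed as a within-array Z-score. This score was averaged across arrays of the same protein sequence at different concentrations or buffers and across linkers, and negative values can be read as non-binding.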

[2] = biological target: Fuc(a1-2)[Gal(a1-3)]Gal(b1-3)GlcNAc
In short: as §1

[3] = biological target: Fuc(a1-2)[GalNAc(a1-4)]Gal(b1-4)GlcNAc
In short: as §1

[4] = biological target: Fuc(a1-4)GlcNAc
In short: as §1

[5] = biological target: Gal(a1-3)Gal(b1-4)GlcNAc
In short: as §1

[6] = biological target: Gal(b1-3)[Fuc(a1-4)]GlcNAc
In short: as §1

[7] = biological target: Gal(b1-3)[Fuc(a1-4)]GlcNAc(b1-3)Gal(b1-4)[Fuc(a1-3)]GlcNAc
In short: as §1

[8] = biological target: Gal3S(b1-3)GalNAc
In short: as §1

[9] = biological target: GalNAc(a1-3)Gal
In short: as §1

[10] = biological target: GalNAc(a1-3)GalNAc
In short: as §1

[11] = biological target: GalNAc(b1-3)Gal(a1-4)Gal(b1-4)GlcNAc
In short: as §1

[12] = biological target: GlcA(b1-6)Gal
In short: as §1

[13] = biological target: GlcNAc(b1-3)Gal(b1-4)Glc
In short: as §1

[14] = biological target: Man(a1-2)Man(a1-3)Man
In short: as §1

[15] = biological target: Man(a1-2)Man(a1-3)[Man(a1-2)Man(a1-6)]Man(a1-6)[Man(a1-3)[Man(a1-6)]Man(a1-6)]Man(b1-4)GlcNAc(b1-4)GlcNAc
In short: as §1

[16] = biological target: Neu5Ac(a2-3)Gal(b1-3)[Neu5Ac(a2-3)Gal(b1-4)]GlcNAc
In short: as §1

[17] = biological target: Neu5Ac(a2-3)Gal(b1-4)GlcNAc(b1-3)Gal(b1-4)GlcNAc(b1-3)Gal(b1-4)GlcNAc
In short: as §1

[18] = biological target: Neu5Ac(a2-3)Gal(b1-4)GlcNAc6S
In short: as §1

[19] = biological target: Neu5Ac(a2-3)Gal(b1-4)[Fuc(a1-3)]GlcNAc(b1-3)Gal(b1-4)GlcNAc
In short: as §1

[20] = biological target: Neu5Ac(a2-6)Gal(b1-4)GlcNAc(b1-2)Man(a1-3)[Neu5Ac(a2-6)Gal(b1-4)GlcNAc(b1-2)Man(a1-6)]Man(b1-4)GlcNAc(b1-4)GlcNAc
In short: as §1

[21] = biological target: Neu5Ac(a2-6)GalNAc(b1-4)GlcNAc
In short: as §1

[22] = biological target: Neu5Gc(a2-3)Gal(b1-3)[Fuc(a1-4)]GlcNAc
In short: as §1

[23] = biological target: Neu5Gc(a2-3)Gal(b1-4)Glc
In short: as §1

[24] = biological target: Neu5Gc(a2-6)GalNAc
In short: as §1

B1: M6PR (Bos taurus), P11456 (protein)
chain: MMSPLHSSWRTGLLLLLLFSVAVRESWQTEEKTCDLVGEKGKESEKELALLKRLTPLFNKSFESTVGQSPDMYSYVFRVCREAGNHSSGAGLVQINKSNGKETVVGRFNETQIFNGSNWIMLIYKGGDEYDNHCGREQRRAVVMISCNRHTLADNFN
[1]
  glycan array binding signal (z-score): 2.76
[2]
  glycan array binding signal (z-score): -0.012
[3]
  glycan array binding signal (z-score): -0.255
[4]
  glycan array binding signal (z-score): -0.026
[5]
  glycan array binding signal (z-score): -0.036
[6]
  glycan array binding signal (z-score): -0.132
[7]
  glycan array binding signal (z-score): 0.169
[8]
  glycan array binding signal (z-score): -0.095
[9]
  glycan array binding signal (z-score): 1.42
[10]
  glycan array binding signal (z-score): 0.045
[11]
  glycan array binding signal (z-score): 0.285
[12]
  glycan array binding signal (z-score): -0.256
[13]
  glycan array binding signal (z-score): 1.12
[14]
  glycan array binding signal (z-score): -0.287
[15]
  glycan array binding signal (z-score): 3.23
[16]
  glycan array binding signal (z-score): -0.269
[17]
  glycan array binding signal (z-score): -0.446
[18]
  glycan array binding signal (z-score): -0.267
[19]
  glycan array binding signal (z-score): 0.517
[20]
  glycan array binding signal (z-score): -0.279
[21]
  glycan array binding signal (z-score): 0.219
[22]
  glycan array binding signal (z-score): -0.343
[23]
  glycan array binding signal (z-score): -0.187
[24]
  glycan array binding signal (z-score): 1.03
